Measured values taken from PubChem BioAssay.
The source made the active and inactive calls.

How the values were obtained:
[1] = system: Plasmodium falciparum Sir2 (PF13_0152, Sir2A); assay: Plasmodium falciparum Sir2A binding compounds – biochemical, small-molecule microarray, 635 nm fluorescence, primary screen (AID 1098); settings: fluorescence 635 nm, higher = more signal;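 further: score merges spot fluorescence intensity with its signal-to-noise ratio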
[2] = probe aDKK1 binding to arrayed compounds – biochemical, biotinylated probe, 635/667 nm fluorescence, primary screen (AID 1099); settings: small-molecule microarray, higher = more signal;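 further: score merges 667nm spot fluorescence with signal to noise across triplicate slides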
[3] = probe aCHRDL2 binding to arrayed compounds – biochemical, biotinylated probe, 635/667 nm fluorescence, primary screen (AID 1100); settings: small-molecule microarray, higher = more signal
[4] = change in splice reporter luminescence, either direction, cell-based, HEK293, spliceosome inhibition project, primary screen (AID 1101); settings: HEK293 splicing luciferase reporter, 24 h, higher = more signal, called active from +8 up or from −8 down;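 further: HEK293 cells carrying a splicing-competent luciferase reporter gene; test concentration not given here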
[5] = target: Fibroblast growth factor 10 (Homo sapiens) (UniProt O15520); assay: compounds binding fibroblast growth factor 10 – biochemical, small-molecule microarray, 635 nm fluorescence, primary screen (AID 1102); settings: FGF10 binding, fluorescence 635 nm, higher = more signal
Sequence of Fibroblast growth factor 10 (Homo sapiens) (O15520 whole entry, looked up): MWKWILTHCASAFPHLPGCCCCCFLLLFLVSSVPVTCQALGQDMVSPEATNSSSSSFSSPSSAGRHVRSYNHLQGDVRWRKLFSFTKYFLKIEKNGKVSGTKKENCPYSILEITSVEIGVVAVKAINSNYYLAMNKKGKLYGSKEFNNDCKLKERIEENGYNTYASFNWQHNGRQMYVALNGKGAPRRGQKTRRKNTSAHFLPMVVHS

[6] = system: glycogen synthase kinase-3 (GSK3A per assay name; protocol says GSK3B); assay: compounds binding glycogen synthase kinase-3 – biochemical, small-molecule microarray, 635 nm fluorescence, GSK3A, primary screen (AID 1103); settings: fluorescence 635 nm, higher = more signal; further: the record names both GSK3A and GSK3B
[7] = target: Epidermal growth factor receptor (Homo sapiens) (UniProt P00533); assay: compounds binding epidermal growth factor receptor – biochemical, small-molecule microarray, 635 nm fluorescence, primary screen (AID 1104); settings: EGFR binding, higher = more signal;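 further: score merges 667 nm emission intensity with spot signal to noise over triplicate slides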
Sequence of Epidermal growth factor receptor (Homo sapiens) (P00533 whole entry, looked up): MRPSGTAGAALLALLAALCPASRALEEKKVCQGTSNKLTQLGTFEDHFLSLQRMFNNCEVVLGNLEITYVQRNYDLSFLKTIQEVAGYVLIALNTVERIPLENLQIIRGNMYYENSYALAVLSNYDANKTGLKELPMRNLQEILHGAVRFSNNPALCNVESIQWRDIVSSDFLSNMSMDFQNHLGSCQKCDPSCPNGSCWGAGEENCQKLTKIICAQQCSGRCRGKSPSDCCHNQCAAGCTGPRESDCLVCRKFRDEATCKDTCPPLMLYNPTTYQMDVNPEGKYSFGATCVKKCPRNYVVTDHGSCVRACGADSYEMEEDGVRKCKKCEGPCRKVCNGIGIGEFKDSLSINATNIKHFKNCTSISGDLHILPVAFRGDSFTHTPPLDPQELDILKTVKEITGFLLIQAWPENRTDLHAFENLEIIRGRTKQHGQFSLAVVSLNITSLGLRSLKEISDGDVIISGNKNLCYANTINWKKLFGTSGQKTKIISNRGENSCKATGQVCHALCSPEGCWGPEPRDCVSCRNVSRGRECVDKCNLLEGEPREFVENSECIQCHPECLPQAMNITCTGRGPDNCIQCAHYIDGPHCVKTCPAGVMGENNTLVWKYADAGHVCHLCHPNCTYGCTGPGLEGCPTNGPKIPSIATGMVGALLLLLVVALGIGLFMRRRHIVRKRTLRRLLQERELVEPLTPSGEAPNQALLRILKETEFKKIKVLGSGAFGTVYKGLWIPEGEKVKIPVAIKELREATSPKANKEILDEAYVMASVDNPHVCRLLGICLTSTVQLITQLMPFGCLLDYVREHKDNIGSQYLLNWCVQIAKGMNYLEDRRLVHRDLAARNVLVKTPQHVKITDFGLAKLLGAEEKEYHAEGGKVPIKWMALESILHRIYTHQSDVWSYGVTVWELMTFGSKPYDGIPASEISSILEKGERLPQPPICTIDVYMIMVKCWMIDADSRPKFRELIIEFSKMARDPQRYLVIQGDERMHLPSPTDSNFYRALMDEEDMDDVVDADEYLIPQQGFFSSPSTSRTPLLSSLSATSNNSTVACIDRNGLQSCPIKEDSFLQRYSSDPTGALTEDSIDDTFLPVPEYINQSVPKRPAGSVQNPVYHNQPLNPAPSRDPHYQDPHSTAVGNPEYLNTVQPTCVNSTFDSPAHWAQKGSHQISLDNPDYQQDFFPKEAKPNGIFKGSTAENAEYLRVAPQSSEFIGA

[8] = target: Follistatin-related protein 3 (Homo sapiens) (UniProt O95633); assay: compounds binding follistatin-related protein 3 – biochemical, small-molecule microarray, 635 nm fluorescence, primary screen (AID 1105); settings: FSTL3 binding, higher = more signal;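 further: score merges emission near 667 nm and signal to noise per printed spot across three slides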
Sequence of Follistatin-related protein 3 (Homo sapiens) (O95633 whole entry, looked up): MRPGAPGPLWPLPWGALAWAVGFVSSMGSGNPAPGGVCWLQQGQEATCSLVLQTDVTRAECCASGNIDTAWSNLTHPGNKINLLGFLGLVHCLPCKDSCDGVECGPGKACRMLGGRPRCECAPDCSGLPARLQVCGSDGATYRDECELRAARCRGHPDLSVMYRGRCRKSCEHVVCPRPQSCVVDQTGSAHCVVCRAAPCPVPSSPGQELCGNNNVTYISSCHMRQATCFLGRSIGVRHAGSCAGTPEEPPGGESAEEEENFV

[9] = target: Dickkopf-related protein 1 (Homo sapiens) (UniProt O94907); assay: small molecules binding DKK1 protein – biochemical, small-molecule microarray, 635 nm fluorescence scan, primary screen (AID 1106); settings: higher = more signal;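 further: score merges emission near 667 nm with signal to noise over three replicate slides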
Sequence of Dickkopf-related protein 1 (Homo sapiens) (O94907 whole entry, looked up): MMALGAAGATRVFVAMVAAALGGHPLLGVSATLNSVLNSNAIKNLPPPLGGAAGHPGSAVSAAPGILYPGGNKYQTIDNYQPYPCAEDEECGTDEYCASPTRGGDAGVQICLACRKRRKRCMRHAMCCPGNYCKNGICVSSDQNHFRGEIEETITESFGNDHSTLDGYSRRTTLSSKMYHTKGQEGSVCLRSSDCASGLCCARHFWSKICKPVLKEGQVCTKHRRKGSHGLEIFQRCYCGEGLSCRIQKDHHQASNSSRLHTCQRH

[10] = system: Inhibin beta A chain (activin A); assay: small molecules binding activin A – biochemical, small-molecule microarray, 635 nm fluorescence scan, primary screen (AID 1107); settings: INHBA, higher = more signal;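 further: mouse activin A protein probed at 4.33 µg/mL on printed slides; score merges bound-protein fluorescence near 667 nm with spot signal-to-noise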
[11] = system: Human papillomavirus type 1a protein E7 (residues 44-93); assay: small molecules binding HPV E7 44-93 – biochemical, small-molecule microarray, residues 44-93, 635 nm fluorescence, primary screen (AID 1108); settings: fluorescence 635 nm, higher = more signal;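 further: E7 fragment applied at 1 µg/mL in TBST for 1 h at 4 C; score combines spot fluorescence with its signal to noise ratio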
[12] = hepatitis C replication reporter changes, two-sided – Huh7 cells, luciferase reporter, HCV replication inhibitor project, primary screen (AID 1109); settings: Huh7 HCV replicon luciferase reporter, 48 h; higher = more signal;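 further: huh7 hepatoma cells harbouring a luciferase neomycin HCV replicon reporter; luciferase luminescence as measure of HCV replicon replication; test concentration not given here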
[13] = target: Left-right determination factor 2 (Homo sapiens) (UniProt O00292); assay: small molecules binding LEFTY2 protein – biochemical, small-molecule microarray, 635 nm fluorescence scan, primary screen (AID 1110); settings: higher = more signal
Sequence of Left-right determination factor 2 (Homo sapiens) (O00292 whole entry, looked up): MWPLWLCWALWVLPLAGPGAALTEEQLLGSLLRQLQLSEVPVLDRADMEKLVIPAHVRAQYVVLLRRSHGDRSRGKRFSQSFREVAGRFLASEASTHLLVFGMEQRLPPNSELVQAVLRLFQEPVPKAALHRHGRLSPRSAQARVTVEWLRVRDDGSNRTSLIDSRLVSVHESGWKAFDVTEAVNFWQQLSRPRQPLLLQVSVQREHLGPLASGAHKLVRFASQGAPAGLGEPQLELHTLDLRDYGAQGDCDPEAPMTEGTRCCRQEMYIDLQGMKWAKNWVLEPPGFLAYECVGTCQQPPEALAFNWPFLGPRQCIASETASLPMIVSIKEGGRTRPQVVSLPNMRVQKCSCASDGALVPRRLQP

[14] = target: Calmodulin-1 (Homo sapiens) (UniProt P0DP23); assay: small molecules binding calmodulin-1 with EGTA – biochemical, small-molecule microarray, Cy5-labelled CALM1, profiling panel (AID 1111); settings: Cy5-CALM1 binding fluorescence, higher = more signal;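 further: labelled calmodulin applied in Tris saline Tween buffer holding calcium plus EGTA and DTT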
[15] = target: Calmodulin-1 (Homo sapiens) (UniProt P0DP23); assay: small molecules binding Ca-loaded calmodulin-1 – biochemical, small-molecule microarray, Cy5-labelled CALM1, plus calcium, artefact control for SMM control-protein annotation, profiling panel (AID 1112); settings: Cy5-CALM1 binding fluorescence, higher = more signal;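 further: score merges spot fluorescence with signal to noise from triplicate slides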
[16] = probe aWnt5a binding to arrayed compounds – biochemical, biotinylated probe, 635/667 nm fluorescence, primary screen (AID 1113); settings: small-molecule microarray, higher = more signal;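 further: score merges 667 nm fluorescence intensity with signal-to-noise per printed feature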
[17] = probe aShh binding to arrayed compounds – biochemical, biotinylated probe, 635/667 nm fluorescence, primary screen (AID 1114); settings: small-molecule microarray, higher = more signal;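 further: probe is biotin-labelled aShh protein from a stem cell growth factor screen; measures binding of labelled protein to compounds printed on the slide; score merges feature fluorescence at 667 nm with signal-to-noise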
[18] = probe aNog binding to arrayed compounds – biochemical, biotinylated probe, 635/667 nm fluorescence, primary screen (AID 1115); settings: small-molecule microarray, higher = more signal;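 further: probe is biotinylated aNog protein used at 0.15 µg/mL for 1 h at 4 C; z-score combines 667 nm fluorescence of each spot with its signal to noise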
[19] = target: Torsin-1A-interacting protein 1 (Homo sapiens) (UniProt Q5JTV8); assay: compound microarray binding of lysate hLAP1 – cell lysate, small-molecule microarray, COS7 lysate, 635/667 nm fluorescence, primary screen (AID 1116); settings: 635 nm fluorescence, higher = more signal
Sequence of Torsin-1A-interacting protein 1 (Homo sapiens) (Q5JTV8 whole entry, looked up): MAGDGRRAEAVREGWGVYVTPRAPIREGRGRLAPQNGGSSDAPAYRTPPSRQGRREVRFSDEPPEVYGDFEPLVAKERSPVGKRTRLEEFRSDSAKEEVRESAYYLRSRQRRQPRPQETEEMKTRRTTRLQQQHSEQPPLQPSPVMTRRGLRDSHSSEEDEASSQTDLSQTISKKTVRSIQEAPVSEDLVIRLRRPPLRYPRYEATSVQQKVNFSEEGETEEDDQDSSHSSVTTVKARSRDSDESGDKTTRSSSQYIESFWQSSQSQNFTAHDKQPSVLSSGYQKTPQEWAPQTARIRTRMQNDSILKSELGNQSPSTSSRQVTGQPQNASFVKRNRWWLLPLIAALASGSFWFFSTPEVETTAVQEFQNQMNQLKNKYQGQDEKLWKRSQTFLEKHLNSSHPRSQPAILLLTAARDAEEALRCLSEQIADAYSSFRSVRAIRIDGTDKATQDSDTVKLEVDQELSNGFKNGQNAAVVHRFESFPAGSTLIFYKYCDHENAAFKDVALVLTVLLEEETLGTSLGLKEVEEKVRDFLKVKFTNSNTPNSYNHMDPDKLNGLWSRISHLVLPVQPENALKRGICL

[20] = target: Alpha-bungarotoxin (Bungarus multicinctus) (UniProt P60615); assay: compounds binding labelled alpha-BTX control protein – biochemical, small-molecule microarray, Alexa647 label, 635/667 nm fluorescence, artefact control for SMM control protein annotation, profiling panel (AID 1117); settings: alpha-BTX-A647 binding fluorescence, higher = more signal
Sequence of Alpha-bungarotoxin (Bungarus multicinctus) (P60615 whole entry, looked up): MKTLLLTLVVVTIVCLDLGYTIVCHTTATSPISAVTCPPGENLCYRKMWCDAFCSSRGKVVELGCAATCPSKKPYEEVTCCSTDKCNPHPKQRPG

Compound | composite z-score [1] | composite z-score [2] | composite z-score [3] | z-score [4] | composite z-score [5] | composite z-score [6] | composite z-score [7] | composite z-score [8] | composite z-score [9] | composite z-score [10] | composite z-score [11] | z-score [12] | composite z-score [13] | composite z-score [14] | composite z-score [15] | composite z-score [16] | composite z-score [17] | composite z-score [18] | composite z-score [19] | composite z-score [20]
CCOC(=O)C1=NO[C@]2(C=C(Br)C3(OCCCO3)[C@H]3O[C@H]32)C1 | -0.695 | -0.32 | -0.274 | 0.437 (inactive) | 0.18 | -0.512 | -0.203 | -0.425 | -0.123 | 0.549 | -1.53 | 0.426 | 0.306 | -1.04 | -0.175 | -0.161 | -0.0879 | 0.341 | 0.194 | 0.477
O=C1CCCC=C1C(O)CCOC(c1ccccc1)(c1ccccc1)c1ccccc1 (stereo not given) | -0.0236 | -0.231 | -0.15 | -0.0834 (inactive) | 0.0203 | -0.388 | -0.0225 | -0.108 | 0.335 | 0.874 | -1 | -3.22 | 0.13 | -0.428 | -0.131 | -0.0161 | -0.366 | 0.0195 | -0.462 | -0.28
COC(=O)[C@@H]1CC[C@H](C)[C@@H](c2ccc(C)cc2)N1C(=O)c1ccc(C=NOC[C@@H](C)[C@H](OCc2ccccc2)C(C)C)cc1 | 0.854 | 0.0975 | -0.233 | -1.12 (inactive) | 0.532 | 1.16 | 0.814 | 0.804 | 0.414 | -0.182 | 1.09 | -0.989 | 0.583 | -0.0027 | -0.607 | -0.0276 | -0.0553 | -0.302 | 1.27 | 1.25
CC(C)CON=C1[C@H]2CCn3c(=O)n(Cc4cc5c(cc4Cl)OCO5)c(=O)n3[C@H]2[C@H](O)[C@@H]2O[C@H]12 | 0.241 | -0.304 | -0.641 | -0.756 (inactive) | 0.533 | 0.589 | 0.483 | 0.554 | 0.484 | 0.233 | 0.271 | 0.0671 | 0.389 | -0.0844 | -0.635 | -0.0758 | 0.0815 | -0.329 | 0.38 | 0.351
CC(C)(C)N1C(=O)[C@H]2[C@H]3[C@H](O)[C@H](O)CC(=NO[C@@H]4O[C@H](CO)[C@@H](O)[C@H](O)[C@H]4O)[C@H]3CC[C@H]2C1=O | 0.0937 | -0.215 | -0.38 | 0.543 (inactive) | 0.16 | -0.524 | 0.408 | 0.487 | 0.639 | 1.35 | 0.518 | -1.13 | 0.4 | -0.653 | -1.12 | -0.0337 | -0.0769 | -0.196 | 0.509 | -0.309
Cc1cc2c(c(=O)o1)[C@@H](O)[C@H]1O[C@H]1C2=O | 0.338 | -0.145 | -0.699 | -0.533 (inactive) | 0.436 | 0.231 | 0.287 | 0.522 | 0.585 | 0.0545 | -0.0158 | 0.73 | 0.384 | -0.374 | -0.876 | -0.154 | -0.243 | -0.265 | 0.27 | 0.56
CC(C)=CCCC(C)=CCON=C1C[C@@H](O)[C@@H](O)[C@@H]2[C@@H]3C(=O)N(C(C)(C)C)C(=O)[C@@H]3CC[C@H]12 | 0.0059 | 0.0507 | -0.396 | 0.129 (inactive) | 0.396 | 0.563 | 0.512 | 0.392 | 0.432 | -0.159 | 0.356 | 0.217 | 0.61 | -0.327 | -0.889 | -0.118 | -0.153 | -0.0446 | 0.452 | 0.135
CC(C)CON=C1C[C@@H](O)[C@@H](O)[C@@H]2[C@@H]3C(=O)N(C4CCCCC4)C(=O)[C@@H]3CC[C@@H]12 | 1.17 | -0.22 | -0.198 | 0.353 (inactive) | -0.0852 | -0.925 | -0.305 | -0.504 | -0.607 | -0.164 | -0.991 | -1.6 | 0.0528 | -0.333 | -0.558 | -0.178 | -0.279 | -0.417 | 0.136 | 0.673
CCCCc1nc2c(c3c1C[C@H](C)OC3)CN(CCOc1ccccc1)CC2 | 0.489 | 0.107 | -0.277 | -1.21 (inactive) | 0.632 | 0.427 | 0.681 | 1.27 | 0.302 | 0.765 | 0.348 | -0.659 | 0.814 | -0.407 | -0.7 | -0.0738 | -0.0977 | -0.304 | 0.56 | 0.672
CC(C)=CCCC(C)=CCON=C1C[C@@H](O)[C@@H](O)[C@@H]2[C@@H]3C(=O)N(c4ccc(F)cc4F)C(=O)[C@@H]3CC[C@H]12 | 0.176 | -0.016 | -0.428 | -0.956 (inactive) | 0.0906 | 0.349 | 0.531 | 1.08 | 0.612 | 0.342 | 1.36 | 0.19 | 0.621 | -0.0184 | -0.778 | -0.124 | 0.0668 | -0.379 | 0.153 | 0.39
CO[C@H]1COC(=O)CC=C[C@H](C)[C@@H](OC)COC(=O)[C@H](C)COC(=O)CC=C[C@@H]1C | 0.661 | -0.822 | -1.53 | -0.0334 (inactive) | 0.0773 | 0.429 | 1.36 | 1.1 | 1.78 | 1.52 | -0.61 | 0.507 | 1.33 | -0.774 | -1.62 | -0.154 | -0.439 | -0.303 | -0.396 | -0.876
